# Molecular target: T1, Arginase-2, mitochondrial (Homo sapiens) (UniProt P78540)
# T1 sequence (whole entry): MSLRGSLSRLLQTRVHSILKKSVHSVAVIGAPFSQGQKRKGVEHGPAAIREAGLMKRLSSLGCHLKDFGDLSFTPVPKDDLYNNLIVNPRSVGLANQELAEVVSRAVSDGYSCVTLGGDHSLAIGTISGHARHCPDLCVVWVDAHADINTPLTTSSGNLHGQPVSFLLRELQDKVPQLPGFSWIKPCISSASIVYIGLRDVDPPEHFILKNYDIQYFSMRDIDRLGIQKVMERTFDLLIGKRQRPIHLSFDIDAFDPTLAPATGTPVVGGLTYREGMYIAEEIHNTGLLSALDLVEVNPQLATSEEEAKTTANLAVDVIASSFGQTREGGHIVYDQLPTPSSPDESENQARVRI
# Assay: in vitro enzyme assay to detect the production of urea directly proportional to the activity of Arginase II
# Assay type: functional
# Set-up: scale not given: in the data most compounds retested in dose-response had high values
# Details: 33.3 µM
row,Structure (SMILES),Percent Effect
1,Cc1ccc(N2CC3(COCCN(Cc4nccs4)C3)OCC2=O)s1 (stereo not drawn),9.68%
2,CCOCCCn1c(NC(=O)c2cnn(C)c2)nc2ccccc21,-1.07%
3,CCn1nnc2cc(C(=O)N3CCCC3Cn3cc(C)cn3)ccc21 (stereo not drawn),2.28%
4,CN(C)CC1CSCCCN1C(=O)c1ccc(C(C)(C)C)cc1 (stereo not drawn),7.1%
5,CS(=O)(=O)CC(=O)N1C[C@H]2CCC[C@@]2(COCc2ccccn2)C1,11.2%
6,COc1ccccc1CN(C)C(=O)c1cc(CN2CCC(O)CC2)on1,18.6%
7,COCC(O)CNC(=O)c1coc(COc2ccc3sc(C)nc3c2)n1 (stereo not drawn),5.46%
8,CCc1n[nH]c(C2CN(Cc3nccn3CC)CCO2)n1 (stereo not drawn),6.53%
9,COc1ccc(-n2ccc(C(=O)N3CCN(C)CC3C)n2)cc1 (stereo not drawn),-0.712%
10,c1ccc(-c2noc(CNC3CCc4ncnn4C3)n2)nc1 (stereo not drawn),1.66%
11,Cc1cc(=O)n2ncnc2n1CC(O)c1cc(F)ccc1F (stereo not drawn),1.18%
12,CSc1ccc(C(CNC(=O)C2CC2)N2CCc3sccc3C2)cc1 (stereo not drawn),-2.37%
13,CS(=O)(=O)NC[C@H]1OC[C@@H]2CCN(Cc3ccc(F)cc3)C[C@@H]21,-27.8%
14,COc1ccc(CNC(=O)CNc2cc3c(cc2Cl)OCCCO3)cc1,0.744%
15,CCOCCOc1ccccc1C(=O)N1CCCC(c2ncc[nH]2)C1 (stereo not drawn),3.64%
16,CC(O)CN1CCN(C(=O)c2cc3ccccc3c(=O)[nH]2)CC1 (stereo not drawn),-10.7%
17,CCN1CCC(NC(=O)CN2CCCC2Cn2nc(C)cc2C)CC1 (stereo not drawn),-5.61%
18,CCc1ccc(OCC(O)CN2CCN(S(C)(=O)=O)CC2)cc1 (stereo not drawn),-3.58%
19,O=C1CCCN1CC1CN(C(=O)CC2CCCC2)Cc2nccn2C1 (stereo not drawn),0.645%
20,Cc1nc(C2CCN(C(=O)c3cccnc3)CC2)c2sccn12,3.48%

# Molecular target: T2, Proteasome subunit beta (Trypanosoma cruzi) (UniProt O96673)
# T2 sequence (whole entry): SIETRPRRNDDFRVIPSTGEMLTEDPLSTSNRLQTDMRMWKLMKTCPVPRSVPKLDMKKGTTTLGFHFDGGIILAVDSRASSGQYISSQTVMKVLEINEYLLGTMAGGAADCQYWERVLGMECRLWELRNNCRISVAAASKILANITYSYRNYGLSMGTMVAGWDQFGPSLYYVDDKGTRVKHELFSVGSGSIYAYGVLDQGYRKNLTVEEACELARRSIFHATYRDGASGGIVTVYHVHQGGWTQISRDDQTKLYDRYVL
# Assay: Trypanosoma cruzi proteasome chymotrypsin-like activity (TcProtChymo) assay.
# Assay type: functional
# Set-up: scale not given: in the data most compounds retested in dose-response had high values
# Details: 9.37 µM
row,Structure (SMILES),Percent Effect
1,CCCNCC1(O)CCCN(Cc2cccc(C)c2)C1=O (stereo not drawn),-2.66%
2,COCCC1(CO)CCCN(Cc2ccc(F)c(C)c2)C1 (stereo not drawn),2.15%
3,Cn1cc(C(=O)N[C@@H]2CN(Cc3cccs3)[C@@H]3CCCO[C@@H]32)cn1,9.74%
4,Cn1ccnc1-c1cccc(NC(=O)NCCCO)c1,11.8%
5,CC(C)(C)NC(=O)CNC(=O)CCc1ccccc1Br,21.8%
6,c1ccc(CN2CCCC(c3nccnc3-n3ccnc3)C2)cc1 (stereo not drawn),14.5%
7,COc1ccc2nnc(CCCC(=O)NCCC3=CCCCC3)n2n1,12.2%
8,Cc1cnn(CC2CN(Cc3nc(N)c4ccccc4n3)CCO2)c1 (stereo not drawn),19.3%
9,O=C(c1ccccn1)N1CCc2nc(-c3cnccn3)nc(O)c2C1,11.7%
10,NCC(c1ccccc1)N1CCc2sccc2C1 (stereo not drawn),17.6%
11,Cc1cc(C(=O)N2Cc3ccccc3OC3(CCOCC3)C2)nc(N)n1,22.9%
12,CC1=Nc2c(c(=O)[nH]n2C(C)C)C(c2ccccc2)S1 (stereo not drawn),12%
13,FC(F)(F)c1cc(N2CCc3ncnc(NC4CC4)c3CC2)ncn1,14.4%
14,O=C(Nc1ccc(F)cc1F)Nc1c[nH]c(=O)[nH]c1=O,6.09%
15,Cn1c(Cn2cccn2)nnc1C1CCN(Cc2cccnc2N)CC1,3.86%
16,Cc1ccc(C2CSCCN2C(=O)C2=CCCC2)o1 (stereo not drawn),2.83%
17,COC(=O)c1cccc(C(=O)N2CCN(c3cccc(C)c3C)CC2)n1,10.3%

row,Structure (SMILES),Percent Effect
1,NS(=O)(=O)N1CCc2ccc(NC(=O)Cc3ccc(F)cc3)cc21,6.92%
2,COc1ccccc1C1CNC(=O)c2nc(-c3cnn(C)c3)[nH]c2C1 (stereo not drawn),10%
3,O=C1NCCN1C1CCN(Cc2nc(-c3ccoc3)no2)CC1,4.56%
4,Cc1ccc(N2CC3(COCCN(Cc4nccs4)C3)OCC2=O)s1 (stereo not drawn),17.8%
5,CCOCCCn1c(NC(=O)c2cnn(C)c2)nc2ccccc21,2.37%
6,CCn1nnc2cc(C(=O)N3CCCC3Cn3cc(C)cn3)ccc21 (stereo not drawn),0.737%
7,CN(C)CC1CSCCCN1C(=O)c1ccc(C(C)(C)C)cc1 (stereo not drawn),1.39%
8,CS(=O)(=O)CC(=O)N1C[C@H]2CCC[C@@]2(COCc2ccccn2)C1,26%
9,COc1ccccc1CN(C)C(=O)c1cc(CN2CCC(O)CC2)on1,12.8%
10,COCC(O)CNC(=O)c1coc(COc2ccc3sc(C)nc3c2)n1 (stereo not drawn),14.7%
11,CCc1n[nH]c(C2CN(Cc3nccn3CC)CCO2)n1 (stereo not drawn),9.62%
12,COc1ccc(-n2ccc(C(=O)N3CCN(C)CC3C)n2)cc1 (stereo not drawn),-0.676%
13,c1ccc(-c2noc(CNC3CCc4ncnn4C3)n2)nc1 (stereo not drawn),-5.57%
14,Cc1cc(=O)n2ncnc2n1CC(O)c1cc(F)ccc1F (stereo not drawn),15.6%
15,CSc1ccc(C(CNC(=O)C2CC2)N2CCc3sccc3C2)cc1 (stereo not drawn),16%
16,CS(=O)(=O)NC[C@H]1OC[C@@H]2CCN(Cc3ccc(F)cc3)C[C@@H]21,7.35%

# — ChEMBL document CHEMBL3988442, “University of Dundee, Small-Polar-MMV Screening Library” (2021)
